A number with no mark means an inactive call. Inconclusive results are not listed. Active and inactive are the calls of the source. Unless noted, calls come from the whole dose curve; as a rule, active = well fitted curve in the direction sought with a large enough effect; inconclusive = small, poorly fitted or top-dose-only effect, or another doubt; inactive = no such curve, though single readings can be large; an effect the other way counts as inactive or inconclusive.
Molecular target: Pyruvate kinase (Leishmania mexicana) (UniProt Q27686)
Sequence (Q27686 2-499 E452W): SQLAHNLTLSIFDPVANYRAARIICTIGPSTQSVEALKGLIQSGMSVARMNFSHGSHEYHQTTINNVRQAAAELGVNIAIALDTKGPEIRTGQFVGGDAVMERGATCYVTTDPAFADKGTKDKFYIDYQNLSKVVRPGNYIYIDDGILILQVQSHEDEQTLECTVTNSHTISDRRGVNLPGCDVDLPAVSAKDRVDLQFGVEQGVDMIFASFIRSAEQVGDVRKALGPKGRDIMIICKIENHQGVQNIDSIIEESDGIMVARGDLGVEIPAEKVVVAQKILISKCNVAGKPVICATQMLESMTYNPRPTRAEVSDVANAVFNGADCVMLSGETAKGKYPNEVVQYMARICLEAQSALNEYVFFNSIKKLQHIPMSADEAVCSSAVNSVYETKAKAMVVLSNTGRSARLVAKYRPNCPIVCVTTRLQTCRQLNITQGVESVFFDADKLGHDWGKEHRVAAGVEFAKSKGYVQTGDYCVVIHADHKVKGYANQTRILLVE
Assay: qHTS Validation Assay for Inhibitors of Leishmania Mexicana Pyruvate Kinase (AID 945);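 note: 0% = DMSO only neutral control wells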
Details: purified L. mexicana pyruvate kinase, enzyme activity, E451W mutant enzyme; series mostly up to 57.5 µM; activity change, negative = inhibition: at the top concentration
In short: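 Mutant LmPYK (E451W), 0.2 nM, plus 0.5 mM PEP and 0.1 mM ADP in 50 mM imidazole pH 7.2 containing 0.01% Tween 20 and 0.05% BSA. Incubated 1 h at room temperature; luminescence via PKLight, normalized to DMSO.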

Structure (SMILES)	activity change, negative = inhibition
O=C(CCCN1CCC(O)(c2ccc(Cl)cc2)CC1)c1ccc(F)cc1	3.05%
CNCCCC12CCC(c3ccccc31)c1ccccc12	2.27%
CN(Cc1cnc2nc(N)nc(N)c2n1)c1ccc(C(=O)N[C@@H](CCC(=O)O)C(=O)O)cc1	5.25%
CN1CCC(=C2c3ccccc3C=Cc3ccccc32)CC1	6.9%
CN1CCN(C2=Nc3cc(Cl)ccc3Nc3ccccc32)CC1	7.75%
Cc1cnc(C(=O)NCCc2ccc(S(=O)(=O)NC(=O)NC3CCCCC3)cc2)cn1	-11.7%
CN(C)C(=O)C(CCN1CCC(O)(c2ccc(Cl)cc2)CC1)(c1ccccc1)c1ccccc1	-2.71%
OCCN1CCN(CCCN2c3ccccc3Sc3ccc(C(F)(F)F)cc32)CC1	-6.82%
CCCCc1oc2ccccc2c1C(=O)c1cc(I)c(OCCN(CC)CC)c(I)c1	-8.27%
Fc1ccc([C@@H]2CCNC[C@H]2COc2ccc3c(c2)OCO3)cc1	6.3%
Cc1ccccc1N1C(=O)c2cc(S(N)(=O)=O)c(Cl)cc2NC1C (centres undefined)	5.77%
OCCN(CCO)c1nc(N2CCCCC2)c2nc(N(CCO)CCO)nc(N3CCCCC3)c2n1	-11.5%
CC(C)Cc1ccc(C(C)C(=O)O)cc1 (centres undefined)	6.19%
Cc1cc(C(C)(C)C)cc(C)c1CC1=NCCN1	-1.77%
CC[N+](CC)(CC)CCOc1cccc(OCC[N+](CC)(CC)CC)c1OCC[N+](CC)(CC)CC	-16.7%
Nc1nc2c(ncn2COC(CO)CO)c(=O)[nH]1	3.65%

Tested on: not listed separately
Assay: MultiTox-Fluor Cytotoxicity Assay - LYMP1-001 - Dead Cells (AID 946);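 note: cells exposed to compound for 16 h; 0% = DMSO and 100% = tetraoctylammonium bromide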
Details: LYMP1-001 lymphoblastoid cells, dead-cell protease fluorescence; series mostly up to 92.2 µM; cytotoxicity (dead cells): at the top concentration
In short: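 LYMP1-001 lymphoblastoid cells (2500/well) treated 16 h at 37 C. Dead-cell protease cleavage of bis-AAF-R110 read at Ex/Em 485/520. Normalized to DMSO and 15 uM tetraoctylammonium bromide; AC50 from Hill fits.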

Structure (SMILES)	cytotoxicity (dead cells)	Potency
NCCS(=O)(=O)O	-6.64%	
COc1ccc(CCN(C)CCCC(C#N)(c2ccc(OC)c(OC)c2)C(C)C)cc1OC (centres undefined)	12.6%	
Cc1cn([C@H]2C=C[C@@H](CO)O2)c(=O)[nH]c1=O		inactive
Cc1cn([C@H]2C[C@H](N=[N+]=[N-])[C@@H](CO)O2)c(=O)[nH]c1=O	-6.92%	

Tested on: not listed separately
Assay: MultiTox-Fluor Cytotoxicity Assay - LYMP1-001 - Live Cells (AID 947);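 note: 0% = DMSO only and full inhibition = tetraoctylammonium bromide control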
Details: LYMP1-001 lymphoblastoid cells, live-cell protease fluorescence viability; series mostly up to 92.2 µM; activity change, negative = cytotoxicity: at the top concentration

Structure (SMILES)	activity change, negative = cytotoxicity	outcome
NCCS(=O)(=O)O	-27.2%	
COc1ccc(CCN(C)CCCC(C#N)(c2ccc(OC)c(OC)c2)C(C)C)cc1OC (centres undefined)	-10.8%	
Cc1cn([C@H]2C=C[C@@H](CO)O2)c(=O)[nH]c1=O		inactive
Cc1cn([C@H]2C[C@H](N=[N+]=[N-])[C@@H](CO)O2)c(=O)[nH]c1=O	-11%	

Tested on: not listed separately
Assay: Cell Viability - LYMP1-002 - Assay at 16 hr (AID 948);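 note: 0% = DMSO alone and full effect = 92 µM tetraoctylammonium bromide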
Details: LYMP1-002 lymphoblastoid cell viability; series mostly up to 92.2 µM; activity change, negative = cytotoxicity: at the top concentration
In short: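 ATP luminescence (CellTiter-Glo) was measured after 16 hr compound exposure at 37 C of 2500 lymphoblastoid LYMP1-002 cells per well. Concentration-response curves were fitted with the Hill equation to give AC50.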

Structure (SMILES)	activity change, negative = cytotoxicity	outcome
NCCS(=O)(=O)O	0.314%	
COc1ccc(CCN(C)CCCC(C#N)(c2ccc(OC)c(OC)c2)C(C)C)cc1OC (centres undefined)	-10.9%	
Cc1cn([C@H]2C=C[C@@H](CO)O2)c(=O)[nH]c1=O		inactive
Cc1cn([C@H]2C[C@H](N=[N+]=[N-])[C@@H](CO)O2)c(=O)[nH]c1=O	-4.27%	

Molecular target: Pyruvate kinase PKM (Homo sapiens) (UniProt P14618)
Sequence (P14618 whole entry, looked up): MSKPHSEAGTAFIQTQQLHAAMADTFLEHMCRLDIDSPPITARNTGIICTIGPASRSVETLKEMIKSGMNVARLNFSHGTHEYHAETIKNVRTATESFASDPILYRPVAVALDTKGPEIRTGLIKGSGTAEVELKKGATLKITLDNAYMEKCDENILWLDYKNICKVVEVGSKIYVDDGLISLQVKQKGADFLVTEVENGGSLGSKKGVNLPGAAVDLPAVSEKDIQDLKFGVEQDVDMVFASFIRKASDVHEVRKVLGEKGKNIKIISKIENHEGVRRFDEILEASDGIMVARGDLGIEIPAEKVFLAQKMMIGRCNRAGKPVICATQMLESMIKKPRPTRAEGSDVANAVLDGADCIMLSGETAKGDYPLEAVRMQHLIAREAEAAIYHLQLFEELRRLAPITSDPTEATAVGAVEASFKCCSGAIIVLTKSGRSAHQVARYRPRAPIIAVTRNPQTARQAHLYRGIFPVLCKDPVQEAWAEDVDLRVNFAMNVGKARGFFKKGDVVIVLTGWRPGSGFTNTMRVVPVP
Assay: qHTS Assay for Activators of Human Muscle Pyruvate Kinase (AID 954; active = well fitted curve in the direction sought with a large enough effect, not every such curve was filed as active;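 note: 0% = uninhibited enzyme and -100% = no enzyme or full thiadiazolimine inhibition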)
Details: purified human muscle pyruvate kinase, luciferase-coupled luminescence, 1 h; series mostly up to 57.5 µM; activity change, negative = inhibition: at the top concentration
In short: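 Purified human PKM2 (0.1 nM) with 0.5 mM PEP (Km) and 0.1 mM ADP in 50 mM imidazole pH 7.2, KCl, MgCl2, 1 h at room temperature; ATP formed read by coupled luciferase luminescence. Normalized to no-enzyme/110 uM thiadiazolimine inhibition; 0.3 nM enzyme column for activation.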

Structure (SMILES)	activity change, negative = inhibition
NCCS(=O)(=O)O	-10.1%
CCOC(=O)Nc1ccc(NCc2ccc(F)cc2)nc1N	3.9%
NC(=O)NO	-10.7%
O=c1c(O)c(-c2ccc(O)c(O)c2)oc2cc(O)cc(O)c12	-14.9%
CCc1cccc2c3c([nH]c12)C(CC)(CC(=O)O)OCC3 (centres undefined)	13%
Cc1ccc(C(=O)Nc2ccc(S(=O)(=O)O)c3cc(S(=O)(=O)O)cc(S(=O)(=O)O)c23)cc1NC(=O)c1cccc(NC(=O)Nc2cccc(C(=O)Nc3cc(C(=O)Nc4ccc(S(=O)(=O)O)c5cc(S(=O)(=O)O)cc(S(=O)(=O)O)c45)ccc3C)c2)c1	-52.2%
Cn1ccc2cc3c(cc21)CCN3C(=O)Nc1cccnc1	-104%
CN(C)CCOC(c1ccccc1)c1ccccc1	-16.8%
Cc1cn([C@H]2C=C[C@@H](CO)O2)c(=O)[nH]c1=O	-17.6%
CN1CCN(CCCN2c3ccccc3Sc3ccc(Cl)cc32)CC1	-3%
O=C(CCCN1CCC(O)(c2ccc(Cl)cc2)CC1)c1ccc(F)cc1	-6.75%
CNCCCC12CCC(c3ccccc31)c1ccccc12	-6.73%
CN(Cc1cnc2nc(N)nc(N)c2n1)c1ccc(C(=O)N[C@@H](CCC(=O)O)C(=O)O)cc1	10.4%
CN1CCC(=C2c3ccccc3C=Cc3ccccc32)CC1	-8.21%
CN1CCN(C2=Nc3cc(Cl)ccc3Nc3ccccc32)CC1	-5.88%
Cc1cnc(C(=O)NCCc2ccc(S(=O)(=O)NC(=O)NC3CCCCC3)cc2)cn1	-15.6%
CN(C)C(=O)C(CCN1CCC(O)(c2ccc(Cl)cc2)CC1)(c1ccccc1)c1ccccc1	-16.4%
OCCN1CCN(CCCN2c3ccccc3Sc3ccc(C(F)(F)F)cc32)CC1	0.662%
CCCCc1oc2ccccc2c1C(=O)c1cc(I)c(OCCN(CC)CC)c(I)c1	-16.2%
Fc1ccc([C@@H]2CCNC[C@H]2COc2ccc3c(c2)OCO3)cc1	-20.6%
Cc1ccccc1N1C(=O)c2cc(S(N)(=O)=O)c(Cl)cc2NC1C (centres undefined)	-14.6%
OCCN(CCO)c1nc(N2CCCCC2)c2nc(N(CCO)CCO)nc(N3CCCCC3)c2n1	-7.59%
CC(C)Cc1ccc(C(C)C(=O)O)cc1 (centres undefined)	-19.9%
Cc1cc(C(C)(C)C)cc(C)c1CC1=NCCN1	-13.1%
CC[N+](CC)(CC)CCOc1cccc(OCC[N+](CC)(CC)CC)c1OCC[N+](CC)(CC)CC	-28.9%
Nc1nc2c(ncn2COC(CO)CO)c(=O)[nH]1	-27.8%

— PubChem BioAssay (NCATS)
